Results as given in ChEMBL document CHEMBL1961873, “Compounds: GSK PKIS; Assays: Nanosyn kinase panel” (2012).

These molecules were tested against Casein kinase I isoform gamma-1 (Homo sapiens) (UniProt Q9HCP0). Conditions: at 1 µM.
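Further: reported value is the mean inhibition of CK1 gamma-1 kinase activity across replicate measurements.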

Chain of Casein kinase I isoform gamma-1 (Homo sapiens) (Q9HCP0 whole entry, looked up, canonical isoform): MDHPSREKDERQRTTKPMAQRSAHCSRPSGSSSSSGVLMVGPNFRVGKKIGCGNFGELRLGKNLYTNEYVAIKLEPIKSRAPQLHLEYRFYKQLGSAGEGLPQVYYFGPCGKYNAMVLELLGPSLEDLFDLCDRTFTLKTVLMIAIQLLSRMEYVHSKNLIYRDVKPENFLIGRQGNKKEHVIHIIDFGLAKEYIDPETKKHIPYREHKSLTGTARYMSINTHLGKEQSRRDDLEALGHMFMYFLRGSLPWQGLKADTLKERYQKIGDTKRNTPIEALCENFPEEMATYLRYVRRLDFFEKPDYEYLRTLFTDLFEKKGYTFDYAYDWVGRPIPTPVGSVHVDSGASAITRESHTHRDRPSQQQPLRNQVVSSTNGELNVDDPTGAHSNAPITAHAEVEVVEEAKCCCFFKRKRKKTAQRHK

Row | Compound | inhibition
1 | Clc1ccc(CNc2nccc(-c3cnn4ncccc34)n2)cc1 | 7.72%
2 | CN(c1ccc(NC(=O)Nc2c(Cl)cccc2Cl)cc1)c1ccnc(Nc2cccc(CS(C)(=O)=O)c2)n1 | 1.32%
3 | Cc1ccc(NC(=O)c2ccoc2)cc1-c1ccc(C(=O)NCC2CC2)cc1 | 3.5%
4 | FC(F)(F)c1cccc(Nc2nccc(-c3cnn4nc(-c5ccccc5)ccc34)n2)c1 | 2.54%
5 | CN(C)c1ccc2c(c1)/C(=C/Nc1ccc(S(N)(=O)=O)cc1)C(=O)N2 | 1.57%
6 | C/C(Nc1ccc(S(N)(=O)=O)cc1)=C1/C(=O)Nc2ccccc21 | 6.33%
7 | COc1cc(N2CCN(C(C)C)CC2)ccc1Nc1nc(Nc2ccc(F)cc2C(=O)NC[C@@H](O)CO)c2cc[nH]c2n1 | 17.9%
8 | Nc1nccc(-c2c(-c3ccc(F)cc3)ncn2C2CCC(O)CC2)n1 (centres undefined) | 5.79%
9 | N#Cc1ccc(Oc2nccc(-c3c(-c4ccc(F)cc4)ncn3C3CCNCC3)n2)cc1 | 5.9%
10 | C[C@@H](Oc1cc(-n2cnc3ccc(OCC4CCN(C)CC4)cc32)sc1C(N)=O)c1ccccc1Cl | 8.54%
11 | Fc1ccc(-c2c(-c3ccncc3)nc3n2CCS3)cc1 | -0.38%
12 | O=C(Nc1n[nH]c2cc(-c3cc(F)ccc3F)ccc12)C1CC1 | 3.73%
13 | CCS(=O)(=O)c1ccc(OC)c(Nc2ncc(-c3ccccc3Cl)o2)c1 | 0.86%
14 | O=C(Nc1n[nH]c2nc(-c3ccco3)ccc12)C1CC1 | 1.22%
15 | NS(=O)(=O)c1ccc(Nc2cc(-c3ccc(O)c(F)c3)n[nH]2)cc1 | 0.81%
16 | O=C1Nc2ccccc2/C1=C/Nc1ccc(-n2cncn2)cc1 | 7.11%
17 | Fc1ccc(-c2ncn(C3CCNCC3)c2-c2ccnc(Oc3ccc(F)c(F)c3)n2)cc1 | 2.33%

Row | Compound | inhibition
18 | COc1cc(C)c(N(C)C(=O)CN(C)C)cc1Nc1nc(Nc2cccc(F)c2C(N)=O)c2cc[nH]c2n1 | 11.3%
19 | COc1ccc(-c2ccc3c(NC(=O)C4CC4)n[nH]c3n2)cc1 | 2.17%
20 | COc1cc(Nc2ncc3c(C)nc(-c4cccc(Oc5ccccc5)c4)n3n2)cc(OC)c1OC | 3.71%
21 | COc1cc(Nc2ncc3c(C)nc(-c4cccc(C(F)(F)F)c4)n3n2)cc(OC)c1OC | 4.47%
22 | c1ccc(-c2n[nH]cc2-c2ccnc(-c3ccc(OCCN4CCOCC4)cc3)c2)nc1 | -0.62%
23 | CCc1cccc(CC)c1/C=C/c1cncc(C(=O)NC)c1 | 5.44%
24 | NS(=O)(=O)c1ccc(N/N=C2\C(=O)Nc3ccc(-c4cnco4)cc32)cc1 | -1.7%
25 | COc1cc2ncn(-c3cc(OCc4ccccc4C(F)(F)F)c(C(C)=O)s3)c2cc1OC | 3.34%
26 | COc1cccc(-n2cnc3c(N/N=C/c4ccncc4)ncnc32)c1 | -4.26%
27 | NS(=O)(=O)c1ccc(N/N=C2\C(=O)Nc3ccc(C(=O)NCCCn4ccnc4)cc32)cc1 | 10.8%
28 | Fc1ccc(-c2ncn(C3CCNCC3)c2-c2ccnc(Oc3ccc4c(c3)OCO4)n2)cc1 | 13.1%
29 | COc1cc(Nc2ncc(-c3ccccc3)o2)cc(OC)c1OC | -0.76%
30 | Fc1ccc(-c2ncn(C3CCNCC3)c2-c2ccnc(Oc3ccc(Oc4ccccc4)cc3)n2)cc1 | 20.6%
31 | O=C(Nc1ccc(Oc2ccc3[nH]c(NC(=O)c4ccccc4)nc3c2)cc1)Nc1cc(C(F)(F)F)ccc1F | 2.88%
32 | Cc1ccc(C(=O)NC(C)C)cc1-c1ccc(C(=O)NCC2CC2)cc1 | -2.32%
33 | NC(=O)c1ccc(Oc2nccc(-c3c(-c4ccc(F)cc4)ncn3C3CCNCC3)n2)cc1 | 9.98%
34 | NC(=O)Cc1ccccc1Oc1nccc(-c2c(-c3ccc(F)cc3)ncn2C2CCNCC2)n1 | 10.3%
